Key:
CD1E = test: pooled miR-30 sensor sort-seq; sequence = guide strand; settings: shRNA
CD27 = test: as above; settings: shRNA
Further: reference of the scale not given here.

Sequence | sensor-assay potency score (higher = more potent) (CD1E) | sensor-assay potency score (higher = more potent) (CD27)
TAAGTTTTTCAGCTCCTGCTTG | -0.417 | 
TCACACTCGGTGCACTCCTTGT |  | -1.13
TAAAATCGGAGCTGCACAGGGA |  | 0.114
TTTTTCAGCTCCTGCTTGCTGA | -0.242 | 
TATTTCCTTAATATCTAGGTAG | -0.111 | 
ATAACTGGAACAGTGACTGTAA | 0.29 | 
TTGGAAGAGGATCACACTCGGT |  | -0.746
TATCTGGATAAAACTATGGAAG | -1.28 | 
TAATATCTGGATCTCGAAGGGG | -0.509 | 
TTGTTTGATCTATATTTCCTTC |  | -0.475
TAGACTGCTGTGTTTCACCCGA | -0.381 | 
TTTGATCTATATTTCCTTCGTT |  | 0.393
TAGGATTGTAGAGCCTGGGGAG | -0.471 | 
TTTTGATCCACGATACTTGTGC | 0.208 | 
TGTTCTTATTTGAACTCTGTTT | -0.835 | 
TATTTAAGAAGATTTGTGGGGC | 0.193 | 
AACTACAACCAATATGACCAGG | -0.902 | 
TTCCACTTCTTCAATACTCTGT | 0.573 | 
TGAAAACAAGGAACATTCCAGA |  | -0.449
TTTCGCAGCAGGAAGTGTGTTT |  | 0.0361
TATAACTGGAACAGTGACTGTA | 0.739 | 
ATGCGAATAAAATCGGAGCTGC |  | -0.25
TCTGGCAGCACAGCTTTCCCTG |  | -1.15
TGTCTCGTCAGCATTAGGCAGG | -0.59 | 
TAGCATGTGGGTCTTTCGCAGC |  | -0.998
TTCTATGCTGGTCACAGTCCTT |  | -1.06
TTTGTTTGATCTATATTTCCTT |  | 0.303
TGCAAGGATCACACTGAGCAGC |  | -1.06
TCTACAGCCAGCTAATATCTGG | -0.694 | 
ATATCCACCATGTCTCGTCAGC | -0.905 | 

— the OligoGym collection
